MOR-DOR inv ag: mu-delta opioid heterodimer inverse agonism; cell-based MOR-DOR heterodimer luminescence; inhibition, % at 9.3 µM; P35372+P41143; 340,000 compounds, 0.21% hits; in the data active = inhibition above about 22%, passing the limit was not always enough;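 note: 0% = cells with DMSO and 100% = wells without cells with DMSO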
HTR5A inv ctr: counter-screen for OPRM1-OPRD1 inverse agonists: human HTR5A inverse agonism; P47898; HTR5A cell line, luminescence; inhibition, % at 9.3 µM; 340,000 compounds, 0.083% hits; in the data active = inhibition mostly above about 23%, no sharp cut-off; inactive = mostly below about 18%;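 note: 0% = cells with DMSO and 100% = no-cell wells with DMSO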
HTR5A ag: counter-screen for OPRM1-OPRD1 agonists: human HTR5A agonism | P47898 | HTR5A agonist assay, luminescence, cell-based | activation, % at 9.3 µM | 340,000 compounds, 0.61% hits | AID 504692; in the data active = activation mostly above about 9.5%, no sharp cut-off; inactive = mostly below about 7.6%;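 note: 0% = cells with vehicle only and 100% = reference agonist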
MOR-DOR ag-1: agonists of human mu-delta opioid receptor heterodimerization; cells, OPRM1-OPRD1 heterodimerization, luminescence; activation, % at 9.3 µM; 340,000 compounds, 0.3% hits;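 note: 0% = vehicle-treated cells and 100% = reference agonist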
MOR-DOR ag-2: promotes OPRM1-OPRD1 heterodimerization in HTR5A counter-screen. shares compounds with HTR5A ag. 800 compounds, 13% hits. AID 504913. U2OS counter-screen cells, complementation luminescence, 3 h. activation, % at 9.3 µM
HTR5A ag conf: HTR5A (human) agonism, confirmation. shares compounds with HTR5A ag. HTR5A agonist cell assay, luminescence. activation, % at 9.3 µM. 800 compounds, 17% hits; in the data active = activation above about 17%;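 note: 0% = cells with vehicle only and 100% = full reference agonist response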
An asterisk follows results filed as active; . = not tested or not shown. The list is not random: actives were taken first. Their share in the collection is about 1.1%. Cut-off read from the data, not from the text of the source, unless noted: active = activation above about 18%; inactive = the rest.

SMILES	MOR-DOR inv ag	HTR5A inv ctr	HTR5A ag	MOR-DOR ag-1	MOR-DOR ag-2	HTR5A ag conf
C=CCNC(=O)c1onc(CSc2ccc(F)cc2)c1C(=O)NCC=C	-6	-64	22*	1	1	-1
CCN(C[C@H]1N[C@@](C)(C(=O)OC)[C@H]2C(=O)N(C)C(=O)[C@@H]12)S(=O)(=O)c1ccc(-c2ccccc2)cc1	1	-1	0	0	.	.
CN1C[C@H](C(=O)NC2(C)OC3(O)[C@@H]4CCCN4C(=O)[C@H](Cc4ccccc4)N3C2=O)CC2c3cccc4[nH]cc(c34)C[C@H]21 (stereo partly specified)	-9	-115	32*	2	5	63*
O=C(Cn1cnc2c(nnn2-c2ccccc2)c1=O)N1CCOCC1	10	-156	28*	-2	6	8
O=C(NCCc1ccccc1)C(c1cccs1)N(C(=O)c1csnn1)C1CC1 (stereo unspecified)	11	5	-2	-2	.	.
Cc1cccc2sc(NNC(=O)c3ccc(S(=O)(=O)N4CCCC(C)C4)cc3)nc12 (stereo unspecified)	-75	-42	17*	13	8	3
Cc1cc(C)c(OCCCCNCc2ccccc2)c(Cl)c1	-28	-46	19*	6	12	1
CCCCCNC(=O)CSC1=N/C(=C\c2ccc(Cl)c(Cl)c2)C(=O)N1CC	12	4	-2	-2	.	.
COc1ccc(CNC(=O)CN(CC2CCCO2)C(=O)CNS(=O)(=O)c2ccccc2)cc1 (stereo unspecified)	12	-51	17*	-2	4	3
C=CCN=C(NC#N)SCC(=O)NC(C)(C)C	7	-43	17*	-2	20*	-3
CC(C)=C1SC(N2CCN(c3cccc(Cl)c3)CC2)=NC1=O	-3	49	14*	1	35*	-2
COc1cc(/C=N/Nc2nc(C)nc3c2cnn3-c2ccccc2)ccc1O	-24	-7	16*	5	2	3
CCN1CCC(O)(/C=C/c2ccc(C(C)C)cc2)C(C(=O)/C=C/c2ccc(C(C)C)cc2)C1 (stereo unspecified)	-16	-71	18*	3	51*	27*
CCCOc1ccc(CC2CCC(=O)NC2=O)cc1 (stereo unspecified)	-4	-8	3	1	.	.
COc1ccc(NS(=O)(=O)c2cccc3cccnc23)cc1	11	-23	3	-2	.	.
O=C1C(c2c(O)[nH]c3ccccc23)=Nc2ccccc21	13	-7	-5	-2	.	.
COc1ccc(C(CNC(=O)c2ccc(S(=O)(=O)N3CC(C)CC(C)C3)cc2)N(C)C)cc1 (stereo unspecified)	5	1	0	-1	.	.
COc1ccc(S(=O)(=O)N2CCCCC2)cc1NC(=O)CCNC(=O)c1ccco1	12	-10	2	-3	.	.
CCC(C)(C)NC(=O)C(c1ccc(F)cc1)N(Cc1cccs1)C(=O)c1cnccn1 (stereo unspecified)	10	0	6	-2	.	.
O=C(COC(=O)c1ccccc1[N+](=O)[O-])NNC(=O)c1cccs1	7	-3	16*	-1	0	0
COc1ccc(CNC(=S)NNC(=O)c2cc3ccccc3o2)cc1	0	11	-4	0	.	.
COc1cccc(S(=O)(=O)NCc2ccc(C(=O)Nc3cccc(Cl)c3)cc2)c1	-27	-46	19*	6	-3	-1
COc1cc(OC)cc(C(=O)Nc2nnc(NC(=S)Nc3ccccc3)s2)c1	1	-15	15*	0	2	-3
O=S(=O)(NCc1ccc(F)cc1)c1cccc(S(=O)(=O)N2CCOCC2)c1	-27	-51	20*	4	1	0
Cc1c(NC(=O)N(C)c2ccccc2)c(=O)n(-c2ccccc2)n1C	9	-5	1	-2	.	.
SMILES	MOR-DOR inv ag	HTR5A inv ctr	HTR5A ag	MOR-DOR ag-1	MOR-DOR ag-2	HTR5A ag conf
NC(=O)c1cc[n+](Cc2ccc([N+](=O)[O-])cc2)cc1	3	7	-2	-1	.	.
CC(C)[C@H](NC(=O)OCc1ccccc1)C(=O)OCC(=O)NCCc1ccccc1	4	-6	-4	-1	.	.
CC(C)Oc1cccc(C(=O)C2CCCN(S(C)(=O)=O)C2)c1 (stereo unspecified)	-3	13	5	1	.	.
CN(CC(=O)Nc1ccc(F)c(F)c1F)C(=O)c1ccc(-n2cncn2)c([N+](=O)[O-])c1	-2	-17	6	0	.	.
Cc1ccc(S(=O)(=O)N2CCN(C(=O)C3CCN(c4ncnc5sc(C)c(C)c45)CC3)CC2)c(C)c1	3	14	-4	-1	.	.
CNC(=O)c1sc(-c2cccnc2)nc1C	15	-50	18*	-3	1	1
Cc1ccc(C(=O)CC2(O)C(=O)N(C)c3ccc(Br)cc32)c(C)c1 (stereo unspecified)	6	8	-3	-1	.	.
Cc1ccc(Nc2nc(N)nc(CN3CCN(Cc4ccc5c(c4)OCO5)CC3)n2)cc1Cl	-6	-18	18*	1	0	5
CCCc1cc(=O)n2nc(N3CCC(C(=O)Nc4cccc(C(C)=O)c4)CC3)sc2n1	11	8	17*	-2	18	0
COc1cc(OC)cc(-c2nc3ccccc3c(=O)n2OC(=O)c2ccccc2C)c1	-38	-36	22*	8	6	12
C/C(=N/NC(=O)CNC(=O)c1ccccc1)c1ccc(C)cc1	0	4	-1	0	.	.
COc1ccc(N2CCN(C(=O)c3ccc(CNS(=O)(=O)c4ccc(C)cc4)cc3)CC2)cc1	-1	1	1	0	.	.
O=C(N/N=C/c1cc([N+](=O)[O-])ccc1Cl)c1cc(-c2ccccc2)nc2ccccc12	1	-11	16*	0	8	3
COc1ccccc1N1CCN(C(=O)c2cccc(C(=O)N3CCN(c4ccccc4OC)CC3)c2)CC1	0	-36	15*	0	4	-4
O=c1[nH]c2cc([N+](=O)[O-])ccc2c2ccccc12	-27	-8	2	5	.	.
Cc1ccc(S(=O)(=O)N/N=C\C=C\c2ccccc2)cc1	-12	-74	38*	2	1	4
COc1ccccc1CNC(=O)c1cccc(S(=O)(=O)N(C)c2ccccc2)c1	9	-3	1	-2	.	.
Cc1ccccc1-n1c(SCc2cc(=O)n3ccccc3n2)nc2[nH]ncc2c1=O	-2	2	-1	0	.	.
Cn1c(N)c(C(=O)COC(=O)COc2cccc(Br)c2)c(=O)n(C)c1=O	-3	11	-4	1	.	.
Cc1cc(C(C)(C)C)c(O)c(C)c1CC1=NCCN1	6	-232	84*	-1	0	86*
NC1=C(Cl)C(=O)c2ccccc2C1=O	-33	-7	2	7	.	.
O=C(NCc1ccccc1Cl)C1CCC(CNc2nc(=S)[nH]c3ccccc23)CC1 (stereo unspecified)	12	-8	3	-2	.	.
